Entries with a potency or affinity are not part of this list. Records with an inconclusive call do not appear. Activity calls are given as the source filed them.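 The calls were made as follows: active = every replicate run active, each with half-maximal inhibition reached at or below twice the top valid dose; inconclusive = runs disagree, or fits are weak or poor; inactive = every run inactive, including upward signal shifts.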

In PubChem BioAssay AID623978 (Broad Institute, 2012) one finds outcome data, which are given here for 3 molecules.

For this assay, the target named is Glycogen synthase kinase-3 alpha (Homo sapiens) (UniProt P49840). In words: GSK3A enzyme blockers, homolog specificity check – biochemical, microfluidics, dry powder samples, set 2, selectivity assay for GSK3beta inhibitor project, dose response (AID 623978). Conditions: GSK3a microfluidic mobility shift, percent conversion; series mostly up to 35 µM.
Glycogen synthase kinase-3 alpha (Homo sapiens), sequence (P49840 whole entry, looked up): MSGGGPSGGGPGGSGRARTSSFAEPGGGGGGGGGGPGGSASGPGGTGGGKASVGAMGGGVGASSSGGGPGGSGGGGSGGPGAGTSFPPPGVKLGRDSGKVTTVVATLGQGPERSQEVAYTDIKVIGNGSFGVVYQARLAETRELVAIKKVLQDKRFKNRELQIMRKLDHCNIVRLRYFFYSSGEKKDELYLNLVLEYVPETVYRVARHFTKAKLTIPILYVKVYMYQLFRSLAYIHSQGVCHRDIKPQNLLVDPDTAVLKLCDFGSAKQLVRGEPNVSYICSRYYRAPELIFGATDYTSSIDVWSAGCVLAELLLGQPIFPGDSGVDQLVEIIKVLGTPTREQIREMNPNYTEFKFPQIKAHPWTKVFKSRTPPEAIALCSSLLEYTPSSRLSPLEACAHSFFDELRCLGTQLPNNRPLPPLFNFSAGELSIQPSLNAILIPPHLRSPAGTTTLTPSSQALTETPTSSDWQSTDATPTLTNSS

Take `Cc1ccc(S(=O)(=O)N2CCN(CC(=O)N/N=C/c3ccccn3)CC2)cc1`: the result was inactive. For `COc1cc(C(=O)N2CCN(c3ccccn3)CC2)cc(OC)c1OC`, the outcome was inactive.

Turning to `O=C(Cc1cccc2ccccc12)Nc1cn(C2CCC2)cn1`, the result was inactive.
